Source: article PMC11624278

Key:
Assay in all cases: cross-link between two proteins; affinity purification or IP with mass spectrometry; cross-linking mass spectrometry
[1] = molecular target: Calreticulin (UniProt P14211)
[2] = molecular target: Integrin alpha-3 (UniProt Q62470)
[3] = molecular target: Integrin alpha-5 (UniProt P11688)

Measured: listed as a hit

UniProt Q62470, sequence (Q62470 whole entry): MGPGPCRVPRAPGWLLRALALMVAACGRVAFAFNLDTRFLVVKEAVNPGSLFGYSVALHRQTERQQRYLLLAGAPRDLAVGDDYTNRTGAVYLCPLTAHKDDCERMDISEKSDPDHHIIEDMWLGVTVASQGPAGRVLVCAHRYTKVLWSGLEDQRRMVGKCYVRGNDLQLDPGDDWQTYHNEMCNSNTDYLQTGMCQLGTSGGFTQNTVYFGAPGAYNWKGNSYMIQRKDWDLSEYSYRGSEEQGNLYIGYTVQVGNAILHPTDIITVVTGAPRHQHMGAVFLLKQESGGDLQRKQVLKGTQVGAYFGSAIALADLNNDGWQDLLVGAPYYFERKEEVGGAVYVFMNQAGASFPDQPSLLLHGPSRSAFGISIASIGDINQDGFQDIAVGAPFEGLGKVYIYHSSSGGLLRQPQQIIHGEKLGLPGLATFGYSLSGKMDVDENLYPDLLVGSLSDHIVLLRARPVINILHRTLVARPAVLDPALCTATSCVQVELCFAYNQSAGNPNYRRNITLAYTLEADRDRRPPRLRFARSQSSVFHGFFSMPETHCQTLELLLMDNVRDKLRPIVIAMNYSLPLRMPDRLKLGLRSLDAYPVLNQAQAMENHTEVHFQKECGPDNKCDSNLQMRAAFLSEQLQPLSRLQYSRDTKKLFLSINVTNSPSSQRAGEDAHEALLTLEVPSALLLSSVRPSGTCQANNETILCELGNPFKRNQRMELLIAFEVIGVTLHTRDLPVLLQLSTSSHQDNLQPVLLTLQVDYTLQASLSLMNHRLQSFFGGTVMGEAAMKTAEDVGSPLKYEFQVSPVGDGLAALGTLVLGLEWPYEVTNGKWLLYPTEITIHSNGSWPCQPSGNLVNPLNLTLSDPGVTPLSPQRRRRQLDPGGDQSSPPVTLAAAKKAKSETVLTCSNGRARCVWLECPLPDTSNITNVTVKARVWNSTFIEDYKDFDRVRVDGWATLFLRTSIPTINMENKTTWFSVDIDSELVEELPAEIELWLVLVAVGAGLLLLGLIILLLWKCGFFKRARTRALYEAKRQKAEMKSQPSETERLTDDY
UniProt P11688, sequence (P11688 whole entry): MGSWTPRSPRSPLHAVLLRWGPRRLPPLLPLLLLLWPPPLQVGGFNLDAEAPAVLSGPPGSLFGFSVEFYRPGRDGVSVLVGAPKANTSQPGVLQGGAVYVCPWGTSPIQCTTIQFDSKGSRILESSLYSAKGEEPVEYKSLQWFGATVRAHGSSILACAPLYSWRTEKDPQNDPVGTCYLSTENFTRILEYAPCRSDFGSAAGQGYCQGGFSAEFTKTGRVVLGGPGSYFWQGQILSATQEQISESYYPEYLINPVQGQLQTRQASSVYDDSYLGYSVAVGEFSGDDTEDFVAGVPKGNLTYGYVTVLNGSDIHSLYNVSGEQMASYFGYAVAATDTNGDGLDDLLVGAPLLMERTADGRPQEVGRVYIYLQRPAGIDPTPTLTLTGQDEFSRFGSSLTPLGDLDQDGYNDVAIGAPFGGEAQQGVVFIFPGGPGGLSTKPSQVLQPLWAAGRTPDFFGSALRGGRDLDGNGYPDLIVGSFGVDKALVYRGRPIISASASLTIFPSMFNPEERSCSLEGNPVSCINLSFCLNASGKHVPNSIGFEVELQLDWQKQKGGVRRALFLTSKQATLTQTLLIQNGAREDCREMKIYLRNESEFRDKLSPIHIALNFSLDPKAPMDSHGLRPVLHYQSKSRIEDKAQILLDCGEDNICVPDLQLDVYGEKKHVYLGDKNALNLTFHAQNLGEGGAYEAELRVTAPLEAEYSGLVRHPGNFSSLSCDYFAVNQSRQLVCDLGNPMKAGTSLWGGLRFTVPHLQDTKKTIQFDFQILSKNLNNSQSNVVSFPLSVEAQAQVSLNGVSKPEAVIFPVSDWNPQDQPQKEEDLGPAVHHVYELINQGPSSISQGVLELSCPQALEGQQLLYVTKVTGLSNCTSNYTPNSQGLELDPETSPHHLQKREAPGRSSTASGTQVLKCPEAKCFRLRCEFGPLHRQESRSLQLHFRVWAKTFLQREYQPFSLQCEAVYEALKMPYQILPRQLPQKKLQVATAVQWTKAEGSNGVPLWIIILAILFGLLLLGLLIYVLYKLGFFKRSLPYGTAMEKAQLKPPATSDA
UniProt P14211, sequence (P14211 whole entry): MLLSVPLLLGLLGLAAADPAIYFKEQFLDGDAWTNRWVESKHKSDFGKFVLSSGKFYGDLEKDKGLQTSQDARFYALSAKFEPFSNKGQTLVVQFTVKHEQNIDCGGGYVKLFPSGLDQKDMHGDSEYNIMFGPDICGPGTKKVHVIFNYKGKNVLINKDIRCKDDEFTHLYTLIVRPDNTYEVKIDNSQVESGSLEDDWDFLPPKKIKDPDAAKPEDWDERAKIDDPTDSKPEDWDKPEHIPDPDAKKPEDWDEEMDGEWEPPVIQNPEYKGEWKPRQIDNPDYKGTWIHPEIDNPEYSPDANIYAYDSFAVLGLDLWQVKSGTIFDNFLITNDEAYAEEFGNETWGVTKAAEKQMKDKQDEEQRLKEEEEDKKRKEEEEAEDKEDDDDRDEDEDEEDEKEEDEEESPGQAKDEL

Integrin beta-1, P09055
yes: all assays above
